What all share (test): NCI-60 one-dose screen, 48 h (100 = growth as untreated, 0 = no growth, -100 = all killed)
Holding throughout (conditions): 10 µM unless noted

The test system of assay [1] is T-47D breast.
Assay [2] relates to BT-549 breast.
For assay [3], the system named is MDA-MB-435 melanoma.
Assay [4] relates to SW-620 colon.
Assay [5] concerns MCF7 breast.
Assay [6] relates to HCT-116 colon.
Assay [7] has as its system HCC-2998 colon.
In assay [8] the test system is KM12 colon.

Results on 14 molecules are retold here after PubChem BioAssay (NCI).

The panel holds about 83,000 compounds, 20% with a hit somewhere; the sample as a whole holds those more often.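 Assay: single dose, 48 h. Readout: percent growth (0 = no net growth; negative = cell death). Active: <10.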 A number with no mark means an inactive call. Active and inactive are the calls of the source.

In the case of `CC(C)(C)n1cc(-c2ccnc(NCCNS(=O)(=O)c3ccc(O)cc3)c2)c(-c2cccc(O)c2)n1`, the growth in assay [1] was 88.4%; in assay [2], 93.6%; in assay [3], 101%; in assay [4], 103%; in assay [5] it was 81.5%; in assay [6] it was 82.4%. For the same molecule, the growth is 122% in assay [7] and 94.7% in assay [8].
`CC(=O)O[C@H]1C[C@@H]2C(C)(C)C(=O)CC[C@@]2(C)c2ccc(C(C)C)cc21`: the growth in assay [1] was 102%; in assay [2], 101%; in assay [3], 100%; in assay [4], 104%; in assay [5] it was 107%; in assay [6], 105%. For the same molecule, the growth was 107% in assay [7] and 97.7% in assay [8].
Regarding `Cn1cc(-c2csc(-c3cn(CCCN4CCOCC4)c4ccccc34)n2)c2cccnc21`, the growth was 62.1% in assay [1]; 88.7% in assay [2]; 91.6% in assay [3]; 94.6% in assay [4]; 85.6% in assay [5]; 84.4% in assay [6]. The values for the growth in assay [7] and in assay [8] were 92.9% and 85.4%, respectively.
For the molecule `CN(C)c1ccc(-c2nc(-c3ccccc3)c(-c3ccccc3)[nH]2)cc1`, the growth in assay [1] was 79.3%; in assay [2], 104%; in assay [3], 89.7%; in assay [4] it was 108%; in assay [5] it was 83.1%; in assay [6] it was 86.7%. Moreover, the growth in assay [7] is 117%; in assay [8] it was 96.1%.
Turning to `Cc1ccc(NC(=O)Cn2c(Br)nc3c2c(=O)n(C)c(=O)n3C)cc1`, the growth in assay [1] is -10.5% (active); in assay [2], 0.261% (active); in assay [3] it was 54.2%; in assay [4], 30%; in assay [5], 13.2%; in assay [6], -21.5% (active). Moreover, the growth is 83.7% in assay [7] and 63.8% in assay [8].
For `CCN(CC)CCN1C(=O)c2c(c(C)c3c(oc4ccc(O)cc43)c2C)C1=O`, the growth in assay [1] is 0.129% (active); in assay [2], 105%; in assay [3], 76.9%; in assay [4], 2.51% (active); in assay [5] it was 4.29% (active); in assay [6] it was -62.6% (active). For the same molecule, the growth is 23.5% in assay [7] and 32.3% in assay [8].
Take `Cc1[nH]c(C2CC(c3ccc(C(F)(F)F)c(F)c3)=NN2c2ccccc2)c(C)c1C(=O)NCC(F)(F)F` (configuration not stated): the growth is 65.9% in assay [1]; 103% in assay [2]; 98.1% in assay [3]; 99.1% in assay [4]; 56.5% in assay [5]; 82.4% in assay [6]. Besides, the growth in assay [7] is 96.5%; in assay [8], 87.5%.
With `C=C(C)[C@@H]1CCC[C@]2(C(=O)O)CC[C@]3(C)[C@@H](CC[C@@H]4[C@@]5(C)C/C(=C/c6ccncc6)C(=O)C(C)(C)[C@@H]5CC[C@]43C)[C@@H]12`, the growth was 47.5% in assay [1]; 46.5% in assay [2]; 19.8% in assay [3]; 17.5% in assay [4]; 19.1% in assay [5]; 4.88% (active) in assay [6]. The growth in assay [7] is 23.8%; in assay [8], 19.7%.
On to `COc1cccc(CNc2c3ccccc3nc3ccccc23)c1`, for which the growth in assay [1] is 45.9%; in assay [2] it was 68.7%; in assay [3], 43%; in assay [4] it was 25.5%; in assay [5], 14.6%; in assay [6], 9.89% (active). Moreover, the growth in assay [7] is 39.3%; in assay [8], 35.9%.
As for `Cc1ccc(-c2nc(/C=C3/C(=O)Nc4ccc(F)cc43)c3ccccn23)cc1`, the growth was 100% in assay [1]; 111% in assay [2]; 86.7% in assay [3]; 44.3% in assay [4]; 35.5% in assay [5]; 55% in assay [6]. For the same molecule, the growth in assay [7] is 95%; in assay [8], 81.7%.
`C#CC#CC#CC#CC#CC#CC#CC#CCC1OC[C@H](COC(=O)O[C@@H](C(=O)O[C@H]2C[C@@]3(O)[C@@H](OC(=O)c4ccccc4)[C@@H]4[C@]5(OC(C)=O)CO[C@@H]5C[C@H](O)[C@@]4(C)C(=O)[C@H](OC(C)=O)C(=C2C)C3(C)C)[C@@H](NC(=O)c2ccccc2)c2ccccc2)O1` (some centres not stated): the growth in assay [1] was 41.3%; in assay [2], 26.4%; in assay [3], -48% (active); in assay [4] it was 27.7%; in assay [5] it was 25%; in assay [6], 14.2%. Further, the growth in assay [7] was 10.4%; in assay [8] it was 10.8%.
Consider `O=S(=O)(NCCNc1nccc(-c2c(-c3ccc(F)c(O)c3)nc3sccn23)n1)c1ccc(F)cc1`, for which the growth in assay [1] is 35.9%; in assay [2] it was 49.5%; in assay [3], 4.98% (active); in assay [4] it was 29.5%; in assay [5] it was 17.1%; in assay [6], 6.5% (active). Further, the growth in assay [7] was 41.8%; in assay [8] it was 25.7%.
`Nc1nc(N)c(N=Nc2ccccc2)c(-c2ccccc2)n1`: the growth is 10.2% in assay [1]; 47% in assay [2]; 73.1% in assay [3]; 86.3% in assay [4]; 19.4% in assay [5]; 69.7% in assay [6]. Also, the growth was 76.4% in assay [7] and 33.4% in assay [8].
As for `NC(=O)c1c(NC(=O)c2cccc(C(F)(F)F)c2)sc2c1CCC(=O)C2`, the growth in assay [1] is -3.77% (active); in assay [2], -28.2% (active); in assay [3] it was -12.2% (active); in assay [4], -12.4% (active); in assay [5], 5.02% (active); in assay [6], -28.2% (active). Moreover, the growth in assay [7] is 16.1%; in assay [8] it was 0.496% (active).
